The results in this text go back to PubChem BioAssay.

The nature of test [1]: inhibitors of TNFa-induced NFkB p65 translocation, primary screen, imaging, HUVEC, MLSMR starter and 10KST1 sets (AID 438;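 active means inhibition above 20% together with a positive visual image hit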;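 further: compound added about 3h40 before a 20 min TNFalpha stimulation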;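 on inhibition: signal is the nuclear over cytoplasmic p65 intensity ratio per well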). The settings on record: HUVEC TNFa-induced p65 nuclear translocation; cell count: measured here: nuclei count (cytotoxicity indicator), at 2.08 µM; inhibition: at 2 µM, stronger effect = higher value, 0% TNFa-plus-vehicle, 100% no-TNFa wells.
Test [2] can be described thus: inhibitors of E-selectin induction by TNFa, primary screen, imaging, HUVEC, immunofluorescence, MLSMR starter and 10KST1 sets (AID 487;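 active means visually confirmed hit in the image check and inhibition above 20%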;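 on inhibition: signal is fraction of cell area covered by stained E-selectin grains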;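 on nuclei count: 100% = median nuclei count of all wells on the same plate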). The settings on record: HUVEC TNFalpha-induced E-selectin immunofluorescence imaging, at 2 µM; inhibition: stronger effect = higher value; nuclei count: measured here: cell number, toxicity.
A short description of test [3]: DUSP6 inhibitors restoring Erk phosphorylation by chemical complementation, primary imaging in DUSP6-transfected HeLa (AID 609;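 active means compounds giving at least 50% inhibition in the cell-based MKP-3 phosphatase rescue imaging test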;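 on inhibition: phospho-Erk level distribution per well compared with pooled transfected vehicle control wells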). The conditions noted are these: HeLa MKP-3 transfected, phospho-Erk imaging KS statistic, at 10 µM, cells stimulated with TPA for 15 min.
For test [4], the target named is Dual specificity protein phosphatase 6 (Homo sapiens) (UniProt Q16828). Described as above. The settings on record: HeLa MKP-3 transfected, phospho-Erk imaging KS statistic; at 10 µM; stronger effect = higher value; cells stimulated with TPA for 15 min.
Chain of Dual specificity protein phosphatase 6 (Homo sapiens) (Q16828 whole entry, looked up): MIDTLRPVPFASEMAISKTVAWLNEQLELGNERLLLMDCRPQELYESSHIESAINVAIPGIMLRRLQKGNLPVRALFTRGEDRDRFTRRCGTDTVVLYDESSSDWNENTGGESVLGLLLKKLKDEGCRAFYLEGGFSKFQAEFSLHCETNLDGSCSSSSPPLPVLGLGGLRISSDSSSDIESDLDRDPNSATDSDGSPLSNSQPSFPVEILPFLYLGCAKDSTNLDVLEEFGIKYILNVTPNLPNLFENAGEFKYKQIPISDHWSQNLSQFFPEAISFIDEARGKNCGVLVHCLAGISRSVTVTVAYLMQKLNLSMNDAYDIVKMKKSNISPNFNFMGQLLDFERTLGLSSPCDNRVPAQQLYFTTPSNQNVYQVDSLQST
Test [5] has as its target Voltage-gated potassium channel subunit beta-2 (Rattus norvegicus) (UniProt P62483). The test is described as follows: KvBeta enzyme negative modulators, primary screen, biochemical, NADPH fluorescence (AID 622;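 active means fluorescence slope higher than the sample average by over 3 SD, cut at about -0.22 in these data, passing the limit was not always enough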;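 further: slope of raw intensity against log time taken from 70 to 1610 s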). The settings on record: recombinant KvBeta, 4-cyanobenzaldehyde reduction, at 10 µM, stronger effect = higher value.
The target is the same in test [6]. Put plainly: KvBeta positive modulators, primary screen, biochemical, NADPH fluorescence (AID 623;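 active means NADPH fluorescence slope more negative than the mean of all samples by about 3 SD, 99.7% confidence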;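 further: fluorescence intensity change per second fitted from 20 to 320 s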). The conditions noted are these: Recombinant KvBeta, NADPH fluorescence decrease slope, 10 min; at 10 µM; stronger effect = lower value.
Test [7] deals with Alpha-2C adrenergic receptor (Homo sapiens) (UniProt P18825). The test is described as follows: modulators of alpha2C/GIRK thallium flux, primary screen, cell-based, HEK293 alpha2C/GIRK1/2 (AID 624;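 active means fluorescence slope after compound addition differing from the mean of all screened samples at 99.7% confidence, in either direction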;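 further: slope of fluorescence ratio to pre-addition baseline per second over 15 to 24 s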). The settings on record: thallium flux BTC fluorescence, at 10 µM, actives lie on both sides.
Chain of Alpha-2C adrenergic receptor (Homo sapiens) (P18825 whole entry, looked up): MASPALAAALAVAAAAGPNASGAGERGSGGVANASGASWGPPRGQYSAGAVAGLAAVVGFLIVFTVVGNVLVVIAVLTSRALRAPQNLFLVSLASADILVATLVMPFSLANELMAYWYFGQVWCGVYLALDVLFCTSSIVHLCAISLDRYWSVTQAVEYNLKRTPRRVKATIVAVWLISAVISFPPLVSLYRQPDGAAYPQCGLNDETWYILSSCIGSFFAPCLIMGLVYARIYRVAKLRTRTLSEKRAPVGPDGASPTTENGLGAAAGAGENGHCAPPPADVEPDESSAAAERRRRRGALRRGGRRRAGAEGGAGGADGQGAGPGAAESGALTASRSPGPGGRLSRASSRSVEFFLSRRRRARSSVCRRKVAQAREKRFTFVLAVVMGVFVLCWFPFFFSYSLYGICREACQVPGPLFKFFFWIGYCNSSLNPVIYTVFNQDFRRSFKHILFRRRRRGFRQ
Test [8] can be described thus: inhibitors of larval lipid processing in zebrafish, primary screen, whole organism, PED6 fluorescence, gall bladder and intestine (AID 686;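 active means a full or partial loss of lipid-probe fluorescence in the fish gall bladder, intestine or both, judged by eye; inactive means no fluorescence loss, or compound toxic to the fish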;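 further: larvae 5 to 7 days old with five fish per well; signal comes from phospholipase A2 cleavage of quenched PED6 carried via bile; overnight exposure to compound and PED6 before scoring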). The settings on record: Zebrafish larvae PED6 lipid processing, fluorescence scoring; screened at 20 µM (by protocol).
Test [9] is described as follows: inhibitors of Chlamydomonas gravitaxis, primary screen, whole organism, Chlamydomonas reinhardtii, WT vs cilia-less mutant, absorbance, 96-well (AID 463189).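 Further: 0% = wild type cc124 cells in DMSO and 100% = ciliumless bld1 mutant cells.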 The conditions noted are these: OD600 absorbance, 2 days, at 10 µM, stronger effect = higher value.
For test [10], the target named is Muscarinic acetylcholine receptor M4 (Homo sapiens) (UniProt P08173). The test is described as follows: compounds altering M4/GIRK thallium flux, either direction, primary screen, M4 allosteric agonist project, cell-based, HEK293 M4/GIRK, BTC-AM (AID 625;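 active means fluorescence slope after compound addition differing from the mean of all tested samples at 99.7% confidence, mostly higher but some lower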;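 further: thallium influx through GIRK channels coupled to M4 in HEK293 cells with BTC-AM dye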). The settings on record: at 10 µM, actives lie on both sides.
Chain of Muscarinic acetylcholine receptor M4 (Homo sapiens) (P08173 whole entry, looked up): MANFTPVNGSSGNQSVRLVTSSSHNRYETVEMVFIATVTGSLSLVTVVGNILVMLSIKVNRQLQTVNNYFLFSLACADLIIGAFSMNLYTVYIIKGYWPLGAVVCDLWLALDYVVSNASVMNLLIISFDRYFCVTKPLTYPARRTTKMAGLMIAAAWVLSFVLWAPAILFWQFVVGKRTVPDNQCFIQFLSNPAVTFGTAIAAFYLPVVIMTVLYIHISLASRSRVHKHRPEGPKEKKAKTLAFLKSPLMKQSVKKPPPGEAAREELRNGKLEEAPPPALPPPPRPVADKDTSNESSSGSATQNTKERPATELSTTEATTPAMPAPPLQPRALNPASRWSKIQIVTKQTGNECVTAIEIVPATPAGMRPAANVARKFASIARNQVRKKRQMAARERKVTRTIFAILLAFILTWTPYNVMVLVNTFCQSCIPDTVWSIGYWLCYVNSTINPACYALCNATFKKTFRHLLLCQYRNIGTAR
Test [11] in a line: inhibitors of mutant huntingtin aggregation, primary screen, imaging, exon1htt(103Q)mCFP cells, high-content imaging (AID 483;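 active means visual image review flags a hit and inhibition of aggregation exceeds 20%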;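 further: compound exposure lasted 3 days before fixation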;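 on nuclei count: percent of the per-plate median nuclei count of sample wells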). The settings on record: exon1htt(103Q)mCFP cell line, aggregate imaging, at 2 µM; inhibition of aggregation: stronger effect = higher value; nuclei count: measured here: cell count, toxicity.
Test [12] is described as follows: inhibitors of Sendai virus-induced IRF3 signaling, primary screen, TLR/RLR signaling modifier project, cell-based, Sendai virus stimulus, luciferase, 10K MLSCN set (AID 602276;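 active means inhibition at or above 50% at 10 µM; inactive means inhibition below 50%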;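 further: firefly luciferase from ISG56 promoter only with Renilla not read in this screen; 0% = Sendai virus plus DMSO and 100% = medium plus DMSO without virus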). The settings on record: HEK293 RL24 IRF3 luciferase reporter, at 10 µM, stronger effect = higher value. On the technique in general: In a reporter assay the amount or activity of a reporter protein is the signal.

Test [13] can be described thus: inhibitors of poly I:C-induced TLR3 signaling, primary screen, cell-based, poly I:C stimulus, luciferase, 10K MLSCN set (AID 602277;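 active means inhibition of the reporter signal at or above 50%; inactive means inhibition below 50%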). The settings on record: HEK293-TLR3 RL24 IRF3 luciferase reporter, at 10 µM, stronger effect = higher value.
The mark [14] stands for this setting: measured here: cell density z-score.
Setting [15] is: measured here: nuclear c-Myc green intensity z-score.
Setting [16] is: measured here: nuclear pErk red intensity z-score, stronger effect = higher value.

Several values for one entry are separate records, joined by “and”; a condition that tells them apart may be missing. Equal values may be shown once. Activity calls are given as the source filed them.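 How the source made its calls, unless noted: active means inhibition at or above 50% relative to wild type and mutant plate controls; inactive means inhibition below 50%.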

Chain of Voltage-gated potassium channel subunit beta-2 (Rattus norvegicus) (P62483 whole entry, looked up): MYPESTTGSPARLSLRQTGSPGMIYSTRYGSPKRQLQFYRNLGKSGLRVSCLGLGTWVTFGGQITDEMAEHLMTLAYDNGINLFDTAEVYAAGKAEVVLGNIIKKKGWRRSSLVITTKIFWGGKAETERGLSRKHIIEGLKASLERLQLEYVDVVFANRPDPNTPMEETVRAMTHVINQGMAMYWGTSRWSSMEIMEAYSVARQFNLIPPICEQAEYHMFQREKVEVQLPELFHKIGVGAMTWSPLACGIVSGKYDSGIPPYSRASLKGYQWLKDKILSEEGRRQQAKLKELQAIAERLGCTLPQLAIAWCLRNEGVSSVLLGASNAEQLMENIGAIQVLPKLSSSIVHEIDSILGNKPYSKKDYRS

Take `CC1CN(C2CCN(C(=O)c3ccccc3)CC2)CC(C)O1` (stereo not drawn): the cell count in [1] is 391. Further, the inhibition is -25.6% (inactive) in test [1], -0.159% (inactive) in test [4] and 4.48% (inactive) in test [9]. This compound also gave a nuclei count in test [2] of 174%. The figures for the z-score in [3] (setting [14]), in test [3] (setting [15]) and in test [3] (setting [16]) were 1.48, -0.00638 and -0.737, respectively. Moreover, in [5], the fluorescence slope is -0.395 (inactive). Further, in [6], the NADPH fluorescence slope is -3.8e-05 (inactive). Further, in test [7], the slope was 0.00679 (inactive). For the same compound, the call in test [8] was inactive.
As for `CC(C)(C)c1nnc2sc(SCC(=O)c3ccccc3)nn2c1=O`, in [1], the cell count is 619. Moreover, the inhibition is 3.4% (inactive) in [1], -55% (inactive) in test [2], -7.67% (inactive) in test [4] and 11.5% (inactive) in [9]. Also, in test [2], the nuclei count was found to be 105%. Also, the z-score in test [3] (setting [14]) is -1.21; in test [3] (setting [15]), -0.101; in test [3] (setting [16]), 1.16. Also, the fluorescence slope in test [5] is -0.455 (inactive); in test [10], 0.00537 (inactive). For the same compound, the NADPH fluorescence slope in test [6] is -6.8e-05 (inactive). For the same compound, the result in test [8] was inactive.
As for `CC(=O)OCC(=O)[C@@]1(O)CC[C@H]2[C@@H]3CCC4=CC(=O)CC[C@]4(C)[C@H]3C(=O)C[C@@]21C`, in test [11], the inhibition of aggregation was 16.5% (inactive). The nuclei count in [11] was determined as 99.5%; in test [2] it was 97.4%. The inhibition was -92.4% (inactive) in test [2]; 3.59% (inactive) in test [4]; 9.11% (inactive) and 28.9% (inactive) in test [9]; 3.98% (inactive) in [12]; 27.5% (inactive) in test [13]. Besides, the values for the z-score in [3] (setting [14]), in test [3] (setting [15]) and in [3] (setting [16]) were -1.29, -1.69 and 0.158, respectively. In addition, the fluorescence slope in test [5] is -0.477 (inactive). In addition, the NADPH fluorescence slope in [6] was -6.1e-05 (inactive). Moreover, the slope in test [7] is 0.00575 (inactive).
Consider `C=CC(O)Cc1c(C)n[nH]c1C` (stereo not drawn), for which the cell count in test [1] was determined as 656. The inhibition in test [1] was -7.1% (inactive); in test [2] it was -59.4% (inactive); in [4] it was -9.66% (inactive); in [9], 11.7% (inactive). The compound further returned a nuclei count in test [2] of 167%. For the same compound, the z-score in test [3] (setting [14]) was -1.01; in test [3] (setting [15]), -0.115; in test [3] (setting [16]), -0.502. Further, the fluorescence slope in [5] was -0.503 (inactive); in test [10] it was 0.00568 (inactive). The NADPH fluorescence slope in [6] is -6.2e-05 (inactive). Besides, the outcome in test [8] was inactive.
In the case of `CCCSc1nnc2n(C)c(=O)c3c4c(sc3n12)CCC4`, in test [1], the cell count was found to be 376. The inhibition is -2.9% (inactive) in test [1], -11.1% (inactive) in test [2], 9.42% (inactive) in test [4] and 62% (active) in test [9]. In addition, in test [2], the nuclei count came out at 83.1%. For the same compound, the values for the z-score in test [3] (setting [14]), in [3] (setting [15]) and in test [3] (setting [16]) were -0.271, -0.0406 and 0.896, respectively. Besides, the results for the fluorescence slope in [5] and in test [10] were -0.501 (inactive) and 0.00582 (inactive), respectively. Moreover, the NADPH fluorescence slope in [6] is -7.9e-05 (inactive). Further, in test [8], the result was inactive.
For `Cc1c(N=Cc2c(O)n(C3CCCCC3)c(=O)[nH]c2=O)c(=O)n(-c2ccccc2)n1C`, the cell count in [1] turned out to be 671. The inhibition was -20.1% (inactive) in [1], -93.8% (inactive) in test [2], 21% (inactive) in [4] and -4.72% (inactive) in [9]. The nuclei count in [2] was determined as 139%. Besides, the z-score was -0.195 in test [3] (setting [14]), -1.05 in [3] (setting [15]) and 0.314 in test [3] (setting [16]). Further, the fluorescence slope in test [5] is -0.396 (inactive). Moreover, the NADPH fluorescence slope in [6] is -3e-05 (inactive). Further, the slope in test [7] is 0.00508 (inactive). Further, the outcome in [8] is “active; weak signal in gallbladder and intestine”.

By inhibition is commonly meant the drop in the measured response relative to a control, in per cent.
